Source: PubChem
The list is not random: actives were taken first. Their share in the collection is about 19%.
DT40 TDP1 no CPT – qHTS for Inhibitors of human tyrosyl-DNA phosphodiesterase 1 (TDP1): qHTS in cells in absence of CPT; DT40 Tdp1-/- hTDP1 cells, no CPT, ATP luminescence, 48 h; Potency, µM (doses to about 46.2 µM), for inactives: at the highest dose activity change, negative = growth inhibition, actives largely listed as inhibitors; actives 15% (n = 420,000); AID 686978, 2013; note: potency is the fitted concentration of half-maximal effect; nearly all actives have a fitted effect of over 55% in size
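Camptothecin absent (DMSO only). Human TDP1-complemented DT40 knockout cells, 400 cells/well, 37 °C for minimum 48 hr; ATP measured via CellTiter-Glo, 30 min dark incubation, luminescence.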
ELG1 repair inh – ELG1-dependent DNA repair inhibition; Potency, µM (highest dose often 46.1 µM), inactives show at the highest dose activity change, negative = inhibition, hits mostly inhibitors; AID 504467; actives 2.3% (n = 330,000); HEK293T ELG1-luciferase reporter, luminescence, 16 h; DNA damage induced by 5-fluorouridine; note: potency is the fitted concentration of half-maximal effect; nearly all actives have a fitted effect of over 55% in size
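DMSO vehicle served as the neutral condition. Each well held 2,000 cells given 5-fluorouridine plus compound; after 16 hr at 37 °C/5% CO2, ONE-Glo was added and luciferase measured 30 min later.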
HT1080 IDH1KD tx – toxicity to HT-1080 IDH1 knockdown cells (counter line). Potency, µM (doses to about 46.1 µM), for the others: at the top dose activity, negative = toxicity, usual class: cytotoxic. actives 2% (n = 360,000). HT-1080 IDH1 knockdown viability, ATP luminescence, 48 h;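 note: potency is the fitted concentration of half-maximal effect; 0% = DMSO wells and -100% = cell-free medium wells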
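Cytotoxicity counter-line: IDH1KD HT-1080, 48 h, CellTiter-Glo. Curves classed by r2, magnitude and activity.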
DT40 TDP1 CPT – DT40-hTDP1 cell growth loss with CPT; chicken DT40 Tdp1-/-;hTDP1 cells + 20 nM CPT, ATP luminescence, 48 h; Potency, µM (series often up to 46.2 µM), inactives show at the top dose activity change, negative = growth inhibition, most hits filed as inhibitors; actives 12% (n = 420,000); AID 686979; note: potency is the fitted concentration of half-maximal effect; nearly all actives have a fitted effect of over 55% in size
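Cell growth measured by CellTiter-Glo luminescence after a minimum 48 h, 37 C compound exposure with 20 nM CPT in Tdp1-knockout DT40 cells stably expressing hTDP1, seeded 400/well; qHTS titration format.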
HT1080NT lethal – kills 2HG-producing HT-1080-NT fibrosarcoma cells. HT-1080-NT fibrosarcoma viability, CellTiter-Glo ATP luminescence, 48 h. actives 1.6% (n = 360,000). Potency, µM (top dose mostly 46.1 µM), without a hit: top-dose activity, negative = less viability, actives largely listed as cytotoxic;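 note: NT is the 2HG producing partner of a matched IDH1 knockdown line; potency is the fitted concentration of half-maximal effect; 0% = DMSO-treated cells and -100% = media-only wells without cells; nearly all actives have a fitted effect of over 55% in size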
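HT-1080-NT fibrosarcoma cells (2HG-overproducing), 750 cells/well in RPMI with 5% FBS, dosed after 2 h and incubated 48 h at 37C. CellTiter-Glo luminescence normalized to DMSO and no-cell wells; concentration-response curves fitted and classed.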
IL1B secr inh – inhibitors of inflammasome signaling (IL-1 beta secretion) | THP-1 LPS/ATP IL-1B secretion, AlphaLISA, 16 h; active compounds read low | activity change, % at 57.5 µM | actives 4.7% (n = 360,000) | AID 743279; in the data active = activity change below about -50%; inconclusive = mostly about -30% to -49%
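THP-1 cells pretreated 1 hr with compounds (up to 57.5 uM final), then stimulated with LPS (250 ng/mL final) plus ATP (1.25 mM final); secreted IL-1B measured by AlphaLISA after 16 hr, decreased signal indicating inhibition.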
* = called active by the depositor; ? = inconclusive; · = no result given; [ ] = another dose, or the depositor's remark. Unless noted, calls come from the whole dose curve; as a rule, active = well fitted curve in the direction sought with a large enough effect; inconclusive = small, poorly fitted or top-dose-only effect, or another doubt; inactive = no such curve, though single readings can be large; an effect the other way counts as inactive or inconclusive. Unless noted, % is set by controls: 0 for no effect and ±100 for the full control effect.

SMILES | DT40 TDP1 no CPT | ELG1 repair inh | HT1080 IDH1KD tx | DT40 TDP1 CPT | HT1080NT lethal | IL1B secr inh
CCN(CC(=O)NCc1ccc(Cl)cc1)C(=O)CSc1cccc(C(F)(F)F)c1 | 18µM* | -20% | -4% | 18µM* | -4% | -28
COc1ccc(NC(=O)c2sc3nc4c(cc3c2N)CN(C(C)C)CC4)c(OC)c1 | ? | · | · | 23µM* | · | ·
COc1ccccc1NS(=O)(=O)c1cccc(C(=O)N2CCN(Cc3ccc4c(c3)OCO4)CC2)c1 | ? | -30% | -13% | ? | -15% | 1
N[C@@H](CSSC[C@H](N)C(=O)O)C(=O)O | -5% | · | · | 5% | · | ·
CNC(=O)/C(C#N)=C/c1c(N(Cc2ccccc2)Cc2ccccc2)nc2ccccn2c1=O | 16µM* | 18µM* | 0% | 16µM* | 4% | ?
COC(=O)c1ccc(NC(=O)CCn2cccn2)cc1 | -5% | · | · | 7% | · | ·
CCCN(CCC)C(=O)c1nn(C)c2c1CSc1ccccc1-2 | ? | · | · | 18µM* | · | ·
Cc1ccc(NC(=O)Cn2nc(C(=O)O)c3ccccc3c2=O)cc1S(=O)(=O)N1CCCCCC1 | ? | · | 8% | ? | 4% | 0
CCOc1cc(N2CCOCC2)c(OCC)cc1NC(=O)c1ccc(NC(C)=O)cc1 | -28% | -27% | -1% | -14% | -1% | 5
O=C(CCNC(=O)c1ccccc1Cl)NCCC1=CCCCC1 | -7% | 19% | -2% | 7% | -1% | -11
CCN(CC)c1cc(C)c2cc(NC(=O)CNC(C)=O)ccc2n1 | -12% | 5% | -3% | 32% | -5% | -4
COc1ccc(/C=N/N=C/c2ccc(OC)c(O)c2)cc1O | -11% | -15% | -2% | -5% | -4% | -11
COCCCNC(=O)c1ccc(S(=O)(=O)c2ccc(Cl)cc2)c(NC(C)=O)c1 | 15% | -1% | 9% | 4% | 8% | 2
COc1ccc([C@H]2N[C@]3(CCCN(Cc4ccc(C)cc4)C3=O)[C@H]3C(=O)N(Cc4ccccc4)C(=O)[C@@H]23)cc1 | 16µM* | · | -12% | ? | 10% | -13
Cc1ccc(NC(=O)c2cc(S(=O)(=O)N3CCCCCC3)ccc2F)cc1F | ? | · | · | 8.2µM* | · | ·
CC(C)=CCC[C@H](C)CC1Cc2[nH]c(=S)[nH]c(=O)c2C(c2ccc(Cl)cc2)O1 (stereo partly specified) | ? | · | 16µM* | ? | ? | -20
COc1ccc(Cl)cc1NC(=O)NCCc1c(C)nn(C)c1C | 16µM* | · | · | ? | · | ·
O=C(Nc1ccc(Oc2cccnc2)cc1)C1CCN(Cc2cccc(Cl)c2)CC1 | ? | -21% | ? | 18µM* | -22% | 12
Cc1ccc(N2C(=O)N(CC(=O)Nc3ccc([N+](=O)[O-])cc3)C(=O)C2C)cc1 (stereo unspecified) | -10% | 8% | -1% | -21% | -23% | -1
Cc1ccc(NC(=O)CN(C)C(=O)c2ccc(Cl)c([N+](=O)[O-])c2)cc1 | ? | ? | 15% | ? | 17% | -85*
CCOc1cc(CNc2ccc3c(c2)OCCO3)cc(Br)c1OC | 1.2µM* | 17% | 1.5µM* | 0.52µM* | 2.3µM* | 22
COCC(=O)N1CCC2(CC1)CN(c1ccccc1)C2 | -17% | · | · | ? | · | ·
Cc1ccc(S(=O)(=O)N2CCC(=O)N(C(COCc3cccc(C(F)(F)F)c3)Cc3ccccc3)CC2)cc1 (stereo unspecified) | 21µM* | -6% | -10% | ? | -1% | 33
Cc1cccc(C(=O)Nc2cccc(C(=O)N/N=C/c3ccccn3)c2)c1 | ? | -15% | 0% | -16% | 0% | 30
CCOc1ccccc1C(=O)Nc1ccccc1-c1ccccc1 | ? | -17% | -8% | ? | 3% | 13
SMILES | DT40 TDP1 no CPT | ELG1 repair inh | HT1080 IDH1KD tx | DT40 TDP1 CPT | HT1080NT lethal | IL1B secr inh
Cc1sc2nc(CN3CCOCC3)nc(N3CCN(S(=O)(=O)c4ccccc4)CC3)c2c1C | ? | ? | -3% | ? | -14% | -9
Cc1ccc(Cn2nnc3c(=O)[nH]c(C4CCN(C(=O)c5cccs5)CC4)nc32)cc1 | ? | 9.2µM* | ? | ? | -21% | -6
CCc1ccc(/C=c2\s/c(=C\C(=O)C(C)(C)C)[nH]c2=O)cc1 | 23µM* | ? | ? | ? | ? | 0
C[C@H](CO)N1C[C@H](C)[C@@H](CN(C)C(=O)Nc2ccc(C(F)(F)F)cc2)Oc2ccc(NC(=O)Cn3cnnn3)cc2C1=O | -2% | ? | -1% | 6% | -18% | 0
CCN(CC)CCCCNc1ncc2cc(-c3cc(OC)cc(OC)c3)c(NC(=O)NC(C)(C)C)nc2n1 | ? | -10% | 9.2µM* | ? | 16µM* | 0
COc1ccc(N2CCN(C(=O)C3CCN(S(=O)(=O)c4cn(C)cn4)CC3)CC2)cc1 | 3% | · | · | -5% | · | ·
O=[N+]([O-])c1ccc(C[n+]2cccc3ccc4cccnc4c32)cc1 | 1.6µM* | 7.3µM* | ? | 1.8µM* | ? | 0
C[C@]12C(=O)N(c3cccc(Cl)c3)C(=O)N1[C@@H]1c3ccccc3OC[C@@H]1[C@H]2c1ccccc1 | 12µM* | -9% | -5% | 15µM* | -7% | -8
CC(C)C1C(=O)N(Cc2cn(CCC3OCCCO3)nn2)CCS(=O)(=O)N1Cc1ccc(-c2ccc(Cl)nc2)cc1 (stereo unspecified) | 23µM* | · | -3% | ? | 6% | ?
CC1CCCC(C)N1C(=O)c1ccccc1Nc1ccc(SC(F)F)cc1 (stereo unspecified) | 21µM* | -5% | ? | 23µM* | 23µM* | -23
COc1ccccc1C(=O)NC(=O)CSc1nnnn1C | 3% | 21% | 0% | -21% | 7% | 11
Cc1cc(-c2ccccc2)nc2cc(C(=O)N(Cc3ccccc3)Cc3ccccc3)nn12 | ? | ? | 16µM* | ? | ? | -16
Cc1c(N/C(=N/S(=O)(=O)c2ccc(F)cc2)c2ccccc2)c(=O)n(-c2ccccc2)n1C | 4% | 1% | 0% | -5% | 4% | 10
O=C(Nc1cccc2c1CCCC2)c1cc([N+](=O)[O-])ccc1Cl | 26µM* | ? | 21µM* | ? | 16µM* | ?
COc1nc(NCc2ccco2)nc(N2CCC(C)CC2)n1 | ? | 0% | -6% | ? | -8% | 9
O=S1(=O)CC(c2ccccc2)=NN=C(c2ccccc2)C1 | ? | · | 7% | ? | 16% | 38
Cc1ccccc1Cn1cc(S(=O)(=O)c2ccc(Cl)cc2)c(=O)c2cc3c(cc21)OCO3 | ? | · | · | -15% | · | ·
COC(=O)c1ccc(CNC(=O)COC(=O)Cc2ccsc2)cc1 | -6% | -7% | 2% | -3% | 19% | -2
Cc1ccc(S(=O)(=O)N(CC(=O)N=Nc2c(O)[nH]c3ccccc23)c2ccc(C)c(C)c2)cc1 | 21µM* | ? | ? | 18µM* | ? | ?
